Compound activity deposited in PubChem by National Center for Advancing Translational Sciences (NCATS).
This is a sample that favours compounds with a hit; in the whole collection about 2.8% have one here.
HEK293 viab: cell viability loss counter-screen; HEK-293-SNCA-luc viability, GF-AFC fluorescence, 24 h; Potency, µM (doses to about 57.1 µM), hits mostly cytotoxic; actives 0.12% (n = 150,000); AID 1671193; further: nearly all actives have a fitted effect of over 30% in size
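HEK-293-SNCA-luc cells (1500/well) plated 24 h, then exposed 24 h to a dilution series; GF-AFC added 30 min at 37C, fluorescence 405/540 nm; normalised to medium-only and DMSO wells, Hill fit.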
SNCA expr inh: inhibitors of alpha-synuclein (SNCA) gene expression; actives 0.17% (n = 140,000); Potency, µM (highest dose often 57.2 µM), hits mostly inhibitors; HEK-293 SNCA-luciferase knock-in, luminescence, 24 h; further: nearly all actives have a fitted effect of over 45% in size
IP6K1 inhibitor: IP6K1 kinase inhibition; Q92551; IP6K1 kinase, ADP-Glo luminescence, 2 h; stronger effect = lower value; activity change, % (series mostly up to about 58 µM); actives 0.81% (n = 140,000); in the data active means activity change below about -25%
Target sequence (Q92551 whole entry, looked up): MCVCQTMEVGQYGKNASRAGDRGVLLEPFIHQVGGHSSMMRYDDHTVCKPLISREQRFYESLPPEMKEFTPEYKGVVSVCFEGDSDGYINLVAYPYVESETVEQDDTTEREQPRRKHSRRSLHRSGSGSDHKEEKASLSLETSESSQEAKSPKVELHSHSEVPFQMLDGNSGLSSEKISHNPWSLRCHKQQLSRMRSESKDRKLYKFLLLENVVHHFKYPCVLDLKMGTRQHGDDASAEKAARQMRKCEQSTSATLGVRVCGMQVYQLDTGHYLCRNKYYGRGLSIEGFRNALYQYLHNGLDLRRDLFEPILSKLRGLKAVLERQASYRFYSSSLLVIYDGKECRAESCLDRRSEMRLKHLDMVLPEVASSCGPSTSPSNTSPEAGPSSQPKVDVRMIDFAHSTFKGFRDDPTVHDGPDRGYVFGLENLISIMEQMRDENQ
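ADP-Glo luminescence measures ADP made by human IP6K1 during a 2 h RT reaction with ATP/IP6 (mix at 1.3 mM/130 uM); top library doses 57.5 and 19.1 uM final.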
KDM5B inh: inhibitors of human KDM5B histone demethylase. Potency, µM (highest dose often 57.7 µM), most hits filed as inhibitors. Q9UGL1. actives 2.6% (n = 220,000). AID 1347165. KDM5B demethylase, FDH-coupled NADH fluorescence (FDH is formaldehyde dehydrogenase); further: nearly all actives have a fitted effect of over 70% in size
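Inhibition is measured as reduced NADH fluorescence generation from FDH coupling to formaldehyde release. Truncated KDM5BΔAP at 200 nM final acts on H3K4me3 peptide (12.5 µM in substrate mix) in pH 7.5 HEPES buffer with Tween-20, 30 min, room temperature.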
Each line names hits and unclear results; the compound was inactive in the other large screens. Unless noted, the call rests on the fitted dose curve; in most records, active means well fitted curve in the direction sought with a large enough effect; inconclusive means small, poorly fitted or top-dose-only effect, or another doubt; inactive means no such curve, though single readings can be large; an effect the other way counts as inactive or inconclusive.

O=C1NC2(CCCN(Cc3ccc(OC(F)(F)F)cc3)C2)COc2ccccc21 (stereo unspecified)	KDM5B inh 35µM
c1cc(-c2nc(C3CCOC3)nn2C2CCCCC2)co1 (stereo unspecified)	none
FC(F)(F)c1ccc2nc([C@H]3CCN(C4CCCCC4)C3)[nH]c2c1	KDM5B inh inconclusive
Cn1nc(C2CCNC2)c2c(C(=O)NCC(F)(F)F)cc(C3CC3)nc21 (stereo unspecified)	KDM5B inh inconclusive
CCOc1cccc(C2c3c(-c4cc(C)cc(C)c4O)n[nH]c3C(=O)N2Cc2cccnc2)c1 (stereo unspecified)	none (no result: HEK293 viab, SNCA expr inh, IP6K1 inhibitor)
CCNC(=O)N1CC(Oc2ccc(-c3nc(-c4ccccc4)no3)cc2)C1	none
O=c1c(-c2ccc(O)cc2)coc2cc(OC3O[C@H](CO)[C@H](O)[C@H](O)[C@H]3O)cc(O)c12 (stereo partly specified)	SNCA expr inh 5.41µM (no result: IP6K1 inhibitor, KDM5B inh)
CN(C)CCNC(=O)c1nc2nc(-c3ccccc3)c(Cl)cc2n1C	KDM5B inh 39.8µM
O=C(N[C@@H]1CN(c2ncccn2)C[C@H]1CO)c1c(F)cccc1F	KDM5B inh inconclusive
COCCNC(=O)C1(C)CCc2cnc(Nc3ccccc3)nc21 (stereo unspecified)	none
O=C1Nc2ccccc2CN(Cc2ccc(C(F)(F)F)cc2)C12CCNCC2	KDM5B inh 50.1µM
COc1cccc(NC(=O)C(C)n2cnc3c2c(=O)n(C)c(=O)n3C)c1 (stereo unspecified)	none (no result: HEK293 viab, SNCA expr inh, IP6K1 inhibitor)
CCCCN(C(=O)Cn1c(=O)c2c(ncn2C)n(C)c1=O)c1ccccc1	none (no result: HEK293 viab, SNCA expr inh, IP6K1 inhibitor)
Cc1ccsc1C(=O)NCc1nnc2ccc(-c3ccc(Cl)cc3)nn12	KDM5B inh 31.6µM
COCCNC(=O)Cc1csc2nc(C)c(-c3cc(C)n(-c4ccccc4F)n3)c(=O)n12	KDM5B inh 28µM
CN(C)S(=O)(=O)NCCC1CN(c2cnn(C)c(=O)c2)CCO1 (stereo unspecified)	none
CCCN(Cc1cccc(OC)c1)C(=O)C(c1cccnc1)N1CCOCC1 (stereo unspecified)	none
CCCC(=O)N1Cc2ccccc2CC2(CCCN2CCC)C1 (stereo unspecified)	KDM5B inh inconclusive
CC(C)CNc1ccc2c(n1)C(C)(C(=O)NC1CCOCC1)CN(Cc1ccccc1)C2 (stereo unspecified)	none
CCCS(=O)(=O)N[C@@H]1CN(c2ncccn2)C[C@H]1CN(C)C	KDM5B inh 28µM
O=[S+]1([O-])NCC2(CCCN(Cc3ccc(Cl)cc3)C2)Oc2ncccc21 (stereo unspecified)	KDM5B inh 79µM
CNC(=O)c1cc(C)nc2onc(C3CCN(C(=O)C(C)(C)C)C3)c12 (stereo unspecified)	none (no result: HEK293 viab, SNCA expr inh, KDM5B inh)
O=C(NCc1ccc2c(c1)CCN2C(=O)c1ccc(F)cc1)c1c(F)cccc1F	none
Nc1nc(C2CC(NC(=O)c3csc4c3CCCC4)C2)cc(=O)[nH]1 (stereo unspecified)	none
COc1ccc([C@@H](NC(=O)c2ccc3cccc(F)c3n2)C2CC(O)C2)cn1 (stereo partly specified)	KDM5B inh 22µM
O=C(NCCn1ccn2nc(-c3ccc(F)cc3)cc2c1=O)c1ccc(F)cc1	KDM5B inh inconclusive
CN(C)C[C@@H]1CN(c2ncccn2)C[C@H]1NC(=O)c1ccccc1C(F)(F)F	KDM5B inh 22.4µM
Cn1ncc2c(C(=O)NCc3ccncc3)cc(-c3ccc(F)cc3)nc21	KDM5B inh 79µM
CN1CCCN(C(=O)CCC[C@@H]2[C@H]3CCCN4CCC[C@@H](CN2Cc2ccccc2)[C@@H]34)CC1	HEK293 viab inconclusive
O=C(O)c1ccccc1NC(=O)N1CCC(c2ccccc2C(F)(F)F)CC1	none (no result: SNCA expr inh, KDM5B inh)
C[C@@H](c1ccccc1)N(C(N)=NC#N)c1cccc2ncccc12	none (no result: SNCA expr inh, KDM5B inh)
CC(C)c1ccc(C#N)c(N2CC[C@H](N3CCOCC3)[C@H](CCCO)C2)n1	KDM5B inh 28µM
Cc1ccc2nc(CN3CCCC(CO)(CC4CC4)C3)cn2c1 (stereo unspecified)	KDM5B inh 22µM
Cc1noc(C)c1-c1cc2cc(CO)oc2c(-c2cccc(OC(C)C)c2)n1	KDM5B inh 25µM
Cc1ccc(-c2nc(C)sc2CC(=O)NCCc2cccs2)cc1	none (no result: HEK293 viab, SNCA expr inh, IP6K1 inhibitor)
COc1ccc(CCNC(=O)c2c(C)noc2-c2ccc(C(C)(C)C)cc2)cc1OC	none
Cc1nnn2c(C(=O)NCc3ccc(Cl)nc3)cccc12	KDM5B inh 35.5µM
O=C1Nc2ccccc2CN(CC2CCCC2)C12CCNC2 (stereo unspecified)	KDM5B inh 89.1µM
